Assay results from PubChem BioAssay (NCATS).

These compounds were tested against Nicotinamide N-methyltransferase (Homo sapiens) (UniProt P40261) (assay: Confirmatory Screen for Target Class Profiling of Small Molecule Inhibitors of Methyltransferases (AID 1745852)). Conditions: MTase-Glo luminescence, SAH detection, recombinant enzyme; measured here: NNMT max response; stronger effect = lower value.
Nicotinamide N-methyltransferase (Homo sapiens), sequence (P40261 whole entry, looked up): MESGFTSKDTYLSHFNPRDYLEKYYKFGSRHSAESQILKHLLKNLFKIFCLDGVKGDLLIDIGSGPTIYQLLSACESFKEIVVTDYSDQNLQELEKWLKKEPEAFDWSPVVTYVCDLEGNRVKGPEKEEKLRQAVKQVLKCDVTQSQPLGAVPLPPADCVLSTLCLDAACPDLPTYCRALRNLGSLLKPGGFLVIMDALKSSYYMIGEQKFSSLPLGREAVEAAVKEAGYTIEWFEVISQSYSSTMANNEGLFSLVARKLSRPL

Structure (SMILES)	activity [%]
COc1ccc(OC)c2c1cc1n2CC(C)(C(=O)NC2CCCCC2C)N(Cc2ccco2)C1=O (stereo not given)	-25.6
CNC(=O)NCCc1ncc(C)n1C1CCCCCCC1	-4.6
COc1ccc(-c2cc(-c3cnn(C)c3)cn3cncc23)cn1	-36.8
Cc1cc(C)c(CNC(=O)c2cc(-c3cnn(C)c3C)cc3c2OCCN3C)c(=O)[nH]1	-51.4
O=C(OCc1ccccc1)N1CCOCC12CCN(Cc1c[nH]c3ccccc13)CC2	5.55
CCCC1c2cccn2CCN1C(=O)Nc1ccccc1C(F)(F)F (stereo not given)	-18.7
CCN(CC)CCCNC(=O)CCc1nnc2n(CCc3ccccc3)c(=O)c3ccccc3n12	-11.7
Cn1cc(-c2cc3c(ccn3Cc3ccncc3)c(N3CCOCC3)n2)cn1	-4.04
FC(F)(F)c1cccc(-c2nccn3c(C4CN(Cc5ccc6cn[nH]c6c5)C4)ncc23)c1	-12.8
CC(CNC(=O)CCc1nnc2n(Cc3ccc(F)cc3)c(=O)c3ccccc3n12)c1ccccc1 (stereo not given)	-44.2
COc1ccc(-c2n[nH]n3c2nc(=O)c2ccc(C(=O)NC(C)c4ccc(F)cc4)cc23)cc1 (stereo not given)	-25
Cc1ccc(NC(=O)CSc2nnc3n(CC(C)C)c(=O)c4ccccc4n23)cc1	-8.6
COc1cccc(CN2CCCC3(CNc4ccccc4[S+](=O)([O-])N3)C2)c1 (stereo not given)	-12.2
O=C(c1ccc(C2CCCNC2)cc1)N1CCN(c2ccncc2)CC1 (stereo not given)	-3.55
COc1ccc(CCNc2nc3c(-c4cccc(F)c4)nnn3c3ccccc23)cc1OC	-5.65
COc1ccc(CN2C[C@@H](CO)[C@H](c3ccncc3)C2)c(OC)c1	-21.3
CC(C)CCN1CC2(CCCN(C(=O)c3ccn(C)c(=O)c3)C2)CCC1=O (stereo not given)	3.97
CCN(CC)CCNC(=O)CCCc1nnc2n3nc(-c4ccccc4)nc3c3ccccc3n12	-0.56
O=C(CCc1nnc2n(Cc3ccc(Cl)cc3)c(=O)c3ccccc3n12)NCCN1CCCC1	-12.3
Cc1cc2c(cc3n2CC(C)(C(=O)NC2CCCCCCC2)N(Cc2ccco2)C3=O)o1 (stereo not given)	-37.5

Structure (SMILES)	activity [%]
O=C(N[C@H](C1CCNCC1)C1CC(O)C1)c1ccc2nccnc2c1 (stereo not given in full)	10.8
Cc1ccc(Cn2c(=O)c3ccccc3n3c(CCC(=O)NCCCN4CCC(C)CC4)nnc23)cc1	-6.98
O=C(Cn1ccc2cc(S(=O)(=O)N3CCCCC3)ccc21)NCCCN1CCCCC1	-8.24
CC1CCCCN1CCCNC(=O)c1cc2c(s1)CN(C1CCCC1)C2 (stereo not given)	3.93
O=C(Cn1c(=O)oc2cc(S(=O)(=O)N3CCCC3)ccc21)NCCC1=CCCCC1	1.35
COc1cccc([S+](=O)([O-])N2CCC3(C2)N=C(c2cccnc2)C(=O)N3)c1 (stereo not given)	-8.17
Nc1nc(NCc2ccc(Cl)cc2Cl)cc(C2CC(O)C2)n1 (stereo not given)	-23.3
CC(=O)Nc1cc(-c2cc(C(=O)NCc3cccnc3)c3c(c2)N(C)CCO3)ccn1	-4.98
O=C(CCc1nnc2n(CCc3ccccc3)c(=O)c3ccccc3n12)N1CCN(C2CCCCC2)CC1	-47.4
OCC1(Cc2ccccc2)CCCN(Cc2cn[nH]c2-c2ccc(F)cc2)C1 (stereo not given)	0.855
O=C(Nc1ccc2ncnc(N3CCCCC3)c2c1)c1cc(F)ccc1F	-79.2
COc1ccc(-c2nnn3c2nc(N2CCOCC2)c2ccccc23)cc1	-27.8
CCOC(=O)CC1(NC(=O)N2CCn3cccc3C2Cc2ccccc2)CCCCC1 (stereo not given)	-6.48
Cc1cnc(C2CC2)n1C1CCN(S(=O)(=O)c2ccc3c(c2)OCCO3)CC1	-30.4
CN(C)CC1(O)CCC2(CCN(C(=O)c3cccn3C)CC2)CC1	3.1
CC1CCN(CCCNC(=O)CCc2nnc3n(Cc4ccc(F)cc4)c(=O)c4ccccc4n23)CC1	-14.9
Cc1cnc(C2CCC2)n1C1CCN(C(=O)CCC2CCCC2)CC1	-13.3
CC1CCCCN1CCNC(=O)CCc1nnc2n(Cc3ccc(F)cc3)c(=O)c3ccccc3n12 (stereo not given)	-9.89
CC(C)c1ccc(NC(=O)Cn2c(=O)oc3cc(S(=O)(=O)NCc4ccccc4)ccc32)cc1	-3.77
CCCC1c2cccn2CCN1C(=O)Nc1cccc(C(F)(F)F)c1 (stereo not given)	-7.32

These compounds were tested against Phenylethanolamine N-methyltransferase (Homo sapiens) (UniProt P11086) in the same assay as above. Conditions: MTase-Glo luminescence, SAH detection, recombinant enzyme; measured here: PNMT max response; stronger effect = lower value.
Phenylethanolamine N-methyltransferase (Homo sapiens), sequence (P11086 whole entry, looked up): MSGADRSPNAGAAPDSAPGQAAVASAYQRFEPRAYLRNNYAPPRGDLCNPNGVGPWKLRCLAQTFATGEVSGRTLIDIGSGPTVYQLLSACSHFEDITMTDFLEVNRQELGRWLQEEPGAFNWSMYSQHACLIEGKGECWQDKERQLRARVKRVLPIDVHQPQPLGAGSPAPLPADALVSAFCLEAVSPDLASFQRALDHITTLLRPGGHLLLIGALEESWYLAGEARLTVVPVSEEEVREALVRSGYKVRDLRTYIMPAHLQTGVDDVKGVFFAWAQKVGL

Structure (SMILES)	activity [%]
COc1ccc(OC)c2c1cc1n2CC(C)(C(=O)NC2CCCCC2C)N(Cc2ccco2)C1=O (stereo not given)	-10.3
CNC(=O)NCCc1ncc(C)n1C1CCCCCCC1	-0.137
COc1ccc(-c2cc(-c3cnn(C)c3)cn3cncc23)cn1	-7.46
Cc1cc(C)c(CNC(=O)c2cc(-c3cnn(C)c3C)cc3c2OCCN3C)c(=O)[nH]1	-75.2
O=C(OCc1ccccc1)N1CCOCC12CCN(Cc1c[nH]c3ccccc13)CC2	1.46
CCCC1c2cccn2CCN1C(=O)Nc1ccccc1C(F)(F)F (stereo not given)	-13.3
CCN(CC)CCCNC(=O)CCc1nnc2n(CCc3ccccc3)c(=O)c3ccccc3n12	2.52
Cn1cc(-c2cc3c(ccn3Cc3ccncc3)c(N3CCOCC3)n2)cn1	-7.43
FC(F)(F)c1cccc(-c2nccn3c(C4CN(Cc5ccc6cn[nH]c6c5)C4)ncc23)c1	-2.02
CC(CNC(=O)CCc1nnc2n(Cc3ccc(F)cc3)c(=O)c3ccccc3n12)c1ccccc1 (stereo not given)	-0.739
COc1ccc(-c2n[nH]n3c2nc(=O)c2ccc(C(=O)NC(C)c4ccc(F)cc4)cc23)cc1 (stereo not given)	-17.7
Cc1ccc(NC(=O)CSc2nnc3n(CC(C)C)c(=O)c4ccccc4n23)cc1	-2.78
COc1cccc(CN2CCCC3(CNc4ccccc4[S+](=O)([O-])N3)C2)c1 (stereo not given)	-3.23
O=C(c1ccc(C2CCCNC2)cc1)N1CCN(c2ccncc2)CC1 (stereo not given)	3.06
COc1ccc(CCNc2nc3c(-c4cccc(F)c4)nnn3c3ccccc23)cc1OC	-3.23
COc1ccc(CN2C[C@@H](CO)[C@H](c3ccncc3)C2)c(OC)c1	8.2
CC(C)CCN1CC2(CCCN(C(=O)c3ccn(C)c(=O)c3)C2)CCC1=O (stereo not given)	1.77
CCN(CC)CCNC(=O)CCCc1nnc2n3nc(-c4ccccc4)nc3c3ccccc3n12	-1.77
O=C(CCc1nnc2n(Cc3ccc(Cl)cc3)c(=O)c3ccccc3n12)NCCN1CCCC1	0
Cc1cc2c(cc3n2CC(C)(C(=O)NC2CCCCCCC2)N(Cc2ccco2)C3=O)o1 (stereo not given)	-6.55

Structure (SMILES)	activity [%]
O=C(N[C@H](C1CCNCC1)C1CC(O)C1)c1ccc2nccnc2c1 (stereo not given in full)	3.61
Cc1ccc(Cn2c(=O)c3ccccc3n3c(CCC(=O)NCCCN4CCC(C)CC4)nnc23)cc1	0
O=C(Cn1ccc2cc(S(=O)(=O)N3CCCCC3)ccc21)NCCCN1CCCCC1	-7.19
CC1CCCCN1CCCNC(=O)c1cc2c(s1)CN(C1CCCC1)C2 (stereo not given)	4.11
O=C(Cn1c(=O)oc2cc(S(=O)(=O)N3CCCC3)ccc21)NCCC1=CCCCC1	-61.9
COc1cccc([S+](=O)([O-])N2CCC3(C2)N=C(c2cccnc2)C(=O)N3)c1 (stereo not given)	-16.9
Nc1nc(NCc2ccc(Cl)cc2Cl)cc(C2CC(O)C2)n1 (stereo not given)	-0.704
CC(=O)Nc1cc(-c2cc(C(=O)NCc3cccnc3)c3c(c2)N(C)CCO3)ccn1	-28.5
O=C(CCc1nnc2n(CCc3ccccc3)c(=O)c3ccccc3n12)N1CCN(C2CCCCC2)CC1	0.426
OCC1(Cc2ccccc2)CCCN(Cc2cn[nH]c2-c2ccc(F)cc2)C1 (stereo not given)	5.69
O=C(Nc1ccc2ncnc(N3CCCCC3)c2c1)c1cc(F)ccc1F	-80.3
COc1ccc(-c2nnn3c2nc(N2CCOCC2)c2ccccc23)cc1	-35.3
CCOC(=O)CC1(NC(=O)N2CCn3cccc3C2Cc2ccccc2)CCCCC1 (stereo not given)	-4.39
Cc1cnc(C2CC2)n1C1CCN(S(=O)(=O)c2ccc3c(c2)OCCO3)CC1	-0.889
CN(C)CC1(O)CCC2(CCN(C(=O)c3cccn3C)CC2)CC1	9.04
CC1CCN(CCCNC(=O)CCc2nnc3n(Cc4ccc(F)cc4)c(=O)c4ccccc4n23)CC1	-5.49
Cc1cnc(C2CCC2)n1C1CCN(C(=O)CCC2CCCC2)CC1	-7.48
CC1CCCCN1CCNC(=O)CCc1nnc2n(Cc3ccc(F)cc3)c(=O)c3ccccc3n12 (stereo not given)	0.568
CC(C)c1ccc(NC(=O)Cn2c(=O)oc3cc(S(=O)(=O)NCc4ccccc4)ccc32)cc1	0
CCCC1c2cccn2CCN1C(=O)Nc1cccc(C(F)(F)F)c1 (stereo not given)	-5.65
